Compounds with a hit are over-represented: about 3.3% of the library has one in this group of screens.
AmpC no deterg – qHTS Inhibitors of AmpC Beta-Lactamase (assay without detergent). P00811. 0.52% of 330,000 active. AmpC nitrocefin hydrolysis, absorbance 480 nm, 0.0001% Triton. Potency, µM (series often up to 57.1 µM), without a hit: at the highest dose activity change, negative = inhibition, most hits filed as inhibitors. AID 485341, 2010;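 note: plate controls were no compound for no effect and no enzyme for full effect; nearly all actives have a fitted effect of over 20% in size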
Target sequence (P00811 whole entry, looked up): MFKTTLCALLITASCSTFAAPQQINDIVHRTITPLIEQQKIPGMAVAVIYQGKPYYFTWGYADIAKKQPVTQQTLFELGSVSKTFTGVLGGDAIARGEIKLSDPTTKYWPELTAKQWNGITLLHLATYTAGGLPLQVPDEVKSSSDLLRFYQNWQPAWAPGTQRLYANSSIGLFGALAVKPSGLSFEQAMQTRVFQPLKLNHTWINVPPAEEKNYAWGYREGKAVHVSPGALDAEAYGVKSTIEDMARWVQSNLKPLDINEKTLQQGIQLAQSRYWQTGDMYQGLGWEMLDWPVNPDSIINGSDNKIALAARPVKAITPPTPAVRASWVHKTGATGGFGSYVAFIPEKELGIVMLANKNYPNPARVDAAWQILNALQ
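20 mM phosphate pH 7.0 + 0.01% (detergent screen) or 0.0001% Triton X-100; 5.3 nM AmpC reagent; cpd preinc 15 min RT; nitrocefin (800 uM stock) to start; A480 q20 s × 4 min; Activity was normalised to no-enzyme and no-compound control wells.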
AmpC detergent – qHTS Inhibitors of AmpC Beta-Lactamase (assay with detergent); P00811; Potency, µM (doses to about 114 µM), inactives show at the top dose activity change, negative = inhibition, hits mostly inhibitors; 0.041% of 370,000 active; AmpC hydrolysis of nitrocefin, absorbance 480 nm, 0.01% Triton;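 note: 0% = no-compound wells and -100% = no-enzyme wells; nearly all actives have a fitted effect of over 25% in size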
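20 mM phosphate pH 7.0 + 0.01% (detergent screen) or 0.0001% Triton X-100; 5.3 nM AmpC reagent; cpd preinc 15 min RT; nitrocefin (800 uM stock) to start; A480 q20 s × 4 min; Activity was normalised to no-enzyme and no-compound control wells.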
Sm TGR block – qHTS Assay for the Inhibitors of Schistosoma Mansoni Peroxiredoxins | AID 485364, 2010 | Schistosoma mansoni thioredoxin glutathione reductase (TGR), Q962Y6 | 3% of 360,000 active | purified TGR, DTNB reduction, TNB absorbance 405 nm | Potency, µM (series often up to 114 µM), without a hit: top-dose activity change, negative = inhibition, actives largely listed as inhibitors; note: nearly all actives have a fitted effect of over 60% in size
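Kinetic colorimetric format: TGR-catalysed, NADPH-driven DTNB reduction monitored via TNB absorbance. Enzyme dispensed at 20 nM; compound exposure 15 min at room temperature before reaction start.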
Active calls of the source: *; ? = inconclusive; . = no result shown. Calls come from the whole dose curve; as a rule, active = well fitted curve in the direction sought with a large enough effect; inconclusive = small, poorly fitted or top-dose-only effect, or another doubt; inactive = no such curve, though single readings can be large; an effect the other way counts as inactive or inconclusive. Unless noted, % is set by controls: 0 for no effect and ±100 for the full control effect; potency is the fitted concentration of half-maximal effect.

SMILES | AmpC no deterg | AmpC detergent | Sm TGR block
CC[C@H](C)/C=C(C)/C=C/C1=CC2=CC(=O)[C@]3(C)OC(=O)[C@@H](C(C)=O)[C@@H]3C2=CO1 | 97% | 7% | 14µM*
COCCn1cnc2c(c1=O)c1nc3ccccc3nc1n2/N=C/c1ccc(OC)c(OC)c1 | 40% | -4% | -8%
C/C=C/c1ccc(Oc2nnnn2-c2ccc(C(=O)O)cc2)c(OC)c1 | -20% | 3% | 35µM*
Cc1c(C(=O)N2CCOCC2)sc(NC(=O)CCl)c1C#N | -10% | -14% | 40µM*
Cc1cccc(-c2cc(C(=O)NCCCn3ccnc3)c3ccccc3n2)c1 | 68% | -4% | 1%
CCN(CC)S(=O)(=O)c1ccc(OC)c(NC(=O)c2ccc([N+](=O)[O-])cc2)c1 | -7% | -2% | -7%
CCCSc1ncc(Cl)c(C(=O)Nc2nc3ccc(C)cc3s2)n1 | . | 13% | -2%
CC[C@]1(c2cccc(C)c2)C(=O)N(C(=O)OC)N1C(=O)OC | -15% | -4% | 1.8µM*
COc1ccc(CC(=O)N2CCc3cc(OC)c(OC)cc3C2COc2cc(C)cc(C)c2)cc1OC (configuration not stated) | . | 10% | -2%
COc1ccc(C2=CC(=O)N(Nc3ccccc3)C2=O)cc1 | -29% | ? | -14%
COc1cccc(N2CCN(C(=O)c3cnn(-c4ccc(C)cc4C)c3C3CCN(C(=O)OC(C)(C)C)CC3)CC2)c1 | . | 11% | 5%
Cc1cccc(C(=O)NCC(c2ccc3c(c2)OCO3)N2CCOCC2)c1 (configuration not stated) | . | 2% | 25µM*
O=C(NCc1ccccc1Cl)c1cc2c(s1)-c1ccc(Cl)cc1SC2 | . | 26% | -10%
Cc1cc(C)nc(NS(=O)(=O)c2ccc(NC(=O)c3nc(SC(C)C)ncc3Cl)cc2)n1 | . | 3% | -2%
COc1cc(C2Nc3cccc4cccc(c34)N2)cc(OC)c1OC(C)=O | -31% | 2% | 8.9µM*
CN(C)CCN(C(=O)c1ccc(N2C(=O)CCC2=O)cc1)c1nc2cc3c(cc2s1)OCCO3 | 55% | 10% | 35µM*
Cc1nc2nc(SCC(=O)NCc3ccco3)nn2c(C)c1Cc1c(F)cccc1Cl | 0% | 2% | 50µM*
Cc1cc(NC(=O)C2CCCN(S(=O)(=O)c3cn(C)cn3)C2)ccc1Br (configuration not stated) | . | 6% | 0%
COc1ccc(-c2nc(C)ncc2N=Nc2ccccc2)cc1 | 61% | -9% | 14%
Cc1ccc(C)c(N2CCN(C(=O)c3cc(S(=O)(=O)N4CCCC4)c[nH]3)CC2)c1 | . | -1% | -4%
CCc1ccc(O)c(N=Cc2ccccc2O)c1 | -23% | ? | ?
O=C(/C=C/c1ccco1)c1ccc(NC(=O)C23CC4CC(CC(C4)C2)C3)cc1 | 18µM* | 0% | 10µM*
Cc1nnc2ccc(-c3ccc(NC(=O)c4ccco4)cc3)nn12 | -19% | 4% | 32µM*
O=C(COc1ccccc1F)Nc1c(C(=O)Nc2cccc(F)c2)oc2ccccc12 | . | 7% | 2%
O=C(CSc1nc2cc(C(=O)NC3CCCC3)ccc2c(=O)n1CC1CCCO1)c1cccc(Cl)c1 (configuration not stated) | . | -2% | -7%
SMILES | AmpC no deterg | AmpC detergent | Sm TGR block
O=C(OCC(=O)N1CCN(C(=O)c2ccco2)CC1)c1cc(S(=O)(=O)Nc2ccc(Cl)cc2)ccc1O | -1% | 3% | 45µM*
Cc1ccc(-n2c(=O)c3ccc(C(=O)NCc4ccccc4Cl)cc3n(Cc3cccc(F)c3)c2=O)cc1 | . | 2% | ?
COc1ccccc1C1C=C(c2ccc(Cl)cc2)Nc2nc(N3C(=O)CCC3=O)nn21 (configuration not stated) | 23% | -19% | 0%
O=C(CSc1ccc(-c2cccs2)nn1)Nc1cccc(F)c1 | . | -11% | -4%
O=C(CSc1nnc(SCc2cccc3ccccc23)s1)Nc1ccc(C(=O)O)cc1 | -40% | -1% | -3%
O=C(C1=C(O)C(=O)N(Cc2ccco2)C1c1cccc(O)c1)c1ccco1 (configuration not stated) | -20% | ? | ?
COc1ccccc1C(CNC(=O)c1ccco1)N1CCCC1 (configuration not stated) | -3% | 2% | -18%
C(=C\n1nnc2ccccc21)/c1ccc[nH]1 | -42% | ? | 25µM*
O=C(c1sc2ccccc2c1Cl)N(Cc1ccccc1)C1CCS(=O)(=O)C1 (configuration not stated) | 29% | 4% | 3%
CCOC(=O)CSc1nc2cc3c(cc2c(=O)n1CCCC(=O)NCCc1ccc(OC)c(OC)c1)OCO3 | . | 10% | 5%
O=C(/C=C\NCC(=O)c1ccccc1)c1ccc(F)cc1 | 18µM* | 1% | ?
Cc1sc2nc(COC(=O)c3ccc(O)cc3)[nH]c(=O)c2c1C | 14µM* | 3% | 13%
O=C1c2ccccc2C(=O)N1Cc1ccco1 | -12% | -7% | 1%
O=C1NC(=O)/C(=C/c2ccc(-c3cc(C(=O)O)ccc3Cl)o2)S1 | -35% | -12% | -25%
CCOC(=O)c1ccc(NC(=O)C(CC)Sc2nncn3c2cc2oc(C)cc23)cc1 (configuration not stated) | . | 17% | 1%
CCCCn1nc(NC(=O)c2cccc(Cl)c2)c2cc3ccc(C)cc3nc21 | . | -7% | 2%
COc1ccc(OC)c(NC(=O)C(C)n2c(=O)c(-c3ccccc3NC(C)=O)nc3ccccc32)c1 (configuration not stated) | . | -2% | -5%
Cc1ccc(-c2noc(C3CCCN(C(=O)C4CCCCC4)C3)n2)o1 (configuration not stated) | 56% | 1% | 25µM*
O=C(/C=C/c1ccco1)Nc1ccc2c(c1)OCCO2 | -25% | -3% | 20µM*
CCc1ccc2c(c1)C(NC(C)=O)C(=O)N2CCN1CCOCC1 (configuration not stated) | 14% | -5% | 89µM*
COc1ccc(C(=O)Nc2nc3n(n2)C(c2ccccc2)C=C(c2ccccc2)N3)cc1 (configuration not stated) | . | 2% | 3.2µM*
COc1ccccc1NC(=O)C1=C(C)Nc2nc(SCc3ccccc3Cl)nn2C1c1ccncc1 (configuration not stated) | . | -3% | -11%
Cc1ccc(NC(=O)Cn2c(=O)n(CC3CCC(C(=O)NC(C)C)CC3)c(=O)c3sccc32)cc1 (configuration not stated) | . | 6% | 23%
CCCCCC(O)(CCN1CCCCC1)c1ccc(OCC)cc1 (configuration not stated) | 38% | ? | 1µM*
Cc1ccc2c(CC(=O)Nc3ccc(S(=O)(=O)N4CCCCC4)cc3)coc2c1 | . | -14% | 10%
COc1ccc(-n2cc(C(=O)NCc3ccccc3)c3ccccc3c2=O)cc1 | . | 4% | -7%
Cc1cc(C)c2nc(SCC(=O)N3CC(=O)Nc4ccccc43)c(C#N)cc2c1 | 3.5µM* | 2% | -2%
O=C(c1cccc(C(=O)N2CCN(c3ncccn3)CC2)c1)N1CCN(c2ncccn2)CC1 | 83% | 0% | 14%
